Drawing on PubChem BioAssay (NCI), this text covers growth for 39 molecules.

The panel holds about 83,000 compounds, 20% with a hit somewhere; the sample as a whole holds those more often.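 How to read the values: 0–100, growth inhibition (40 = 60% inhibited); 0, no net growth; -100 to 0, cell death (-40 = 40% of starting cells died; -100 = all dead).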 Values without a mark were called inactive. Activity calls are given as the source filed them. How the source made its calls: active means growth percent below 10; inactive means the rest.

In the experiment the test system is MDA-MB-468 breast. The experiment in a line: NCI-60 one-dose screen, 48 h (100 = growth as untreated, 0 = no growth, -100 = all killed). The note with it: 10 µM unless noted.
Turning to `NC(=O)OCCO`, the growth is 113%.
The result for `N#Cc1c(NC(=O)c2ccc(Br)cc2)sc2c1CCCC2` reads 19.5%.
As for `O=C(O)c1ccccc1N=Cc1ccccc1`, the figure is 112%.
As for `C=CCn1c(SCC(=O)c2ccc(OC)cc2)nnc1-c1ccc(OC)cc1`, the growth was 90.6%.
As for `COc1ccc(C2=NN(C(N)=S)C(c3ccc4c(c3)OCO4)C2)cc1` (centres undefined), the figure is -0.33% (active).
With `CN(Cc1ccccc1)c1ccc(SC#N)cc1`, the growth is 84.2%.
The result for `C#CCOc1ccc2nc(CCl)c(Cl)c(Nc3cccc(C(F)(F)F)c3)c2c1` reads 10.3%.
The result for `Cc1nn2c(/C=C3/C(=O)Nc4cc(Cl)ccc43)c(-c3ccccc3)nc2s1` reads 11%; that for `CCOc1ccc(/C=C(\C#N)c2cc3ccccc3[nH]2)cc1`, 33.4%.
As for `COc1cccc(/C=C\C(=O)c2ccccc2)c1`, the figure is 69.4%; as for `NC1=Nc2cc(OCCCCN3Cc4ccccc4C3)c(OCC3CC3)cc2C12CCCC2`, 7.97% (active); as for `O=C(COc1cccc2cccnc12)Nc1ccc(C(=O)/C=C/c2ccc(Cl)cc2)cc1`, 89.3%.
In the case of `O=C([C@@H](COCc1ccccc1)N1C(=O)[C@@H](N2C(=O)OC[C@@H]2c2ccccc2)[C@H]1/C=C/c1ccccc1)N1CCC(CCN2CCCCC2)CC1`, the growth is 64.8%.
As for `CSc1cccc([N+](=O)[O-])c1`, the figure is 94.1%; as for `CC1(C)N=C(N)N=C(N)N1c1cc(Cl)ccc1Cl`, 53.5%.
In the case of `COc1ccccc1NC(=O)N/C(N)=N/c1nc2ccccc2s1`, the growth was 14.2%.
Take `Cc1ccc(C(C(N)=O)C(C(N)=O)c2ccccc2)cc1` (centres undefined): the growth was 105%.
Consider `C#CCC(C(=O)OCC)C(=O)OCC`, for which the growth is 108%.
Regarding `Cc1ccc(NS(=O)(=O)c2ccc(-c3cnc(C4CC4)o3)cc2)cc1`, the growth is -0.814% (active).
On to `CCCCCC(=O)OCc1ccc(Cl)c(Cl)c1`, for which the growth is 123%.
The result for `C=C1C(=O)O[C@H]2[C@H]1CC/C(COC(=O)/C=C/c1c[nH]c3ccccc13)=C\CC[C@@]1(C)O[C@@H]21` reads -78.1% (active); that for `CC(=O)Nc1ccc(CC#N)cc1Br`, 102%.
Regarding `O=C(/C=C\c1ccco1)/C=C/c1ccco1`, the growth is 102%.
With `Nc1nc(N)c(-c2ccc(Cl)c(Cl)c2)c(CBr)n1`, the growth was 84%.
With `Cc1nc(N/N=C/c2cn(-c3ccccc3)nc2-c2cc3ccccc3oc2=O)sc1N=Nc1ccccc1`, the growth is 89.7%.
The result for `O=C(N/N=C/c1cc(Cl)ccc1O)C(=O)N/N=C/c1cc(Cl)ccc1O` reads 61.3%; that for `CCC1=C[C@@H]2C[C@]3(C(=O)OC)c4[nH]c5ccccc5c4CC[N@+](CC(=O)Nc4cc5c(cc4OC)N(C)[C@H]4[C@@](O)(C(=O)OC)[C@H](OC(C)=O)[C@]6(CC)C=CCN7CC[C@]54[C@@H]76)(C2)[C@H]13`, 111%.
As for `Nc1cc(N)nc(SCC(=O)O)n1`, the figure is 108%; as for `CCOC(=O)Nc1ccc(C(=O)/C=C/c2ccccc2)cc1`, 94%; as for `O=C(c1ccccc1)C(c1ccccc1)N1CCOCC1` (centres undefined), 103%.
On to `Cc1ccc([N+](=O)[O-])cc1Br`, for which the growth is 98.1%.
The result for `CCOC(=O)c1nnn(C(Cc2ccccc2Cl)C(=O)OCC)c1C` (centres undefined) reads 110%.
As for `O=C1N=NC2=C1c1c3ccccc3c(O)n1CC2`, the figure is 96.6%; as for `O=C1/C(=C/c2ccc(F)c(F)c2)CN(C(=O)C(Cl)Cl)C/C1=C\c1ccc(F)c(F)c1`, -58.2% (active).
For `CC(C)(C)c1ccc(O)c(C2CCCCC2)c1`, the growth is 111%.
The result for `O=C1/C(=C/c2cc(F)cc(F)c2)Cc2cc(F)cc(F)c21` reads 74.1%.
As for `Fc1cc2[nH]ncc2c2c3c(c(-c4cn[nH]c4)nc12)CCCC3`, the figure is -22.4% (active); as for `NS(=O)(=O)c1ccc(CN2C(=O)c3cccc4cccc(c34)C2=O)cc1`, 98.2%.
As for `COc1ccc(Nc2nnc(-c3ccc(OC)c(OC)c3)o2)cc1`, the figure is 90.8%.
